According to PubChem BioAssay (NCI):
This is part of a sample that, as a whole, favours compounds with a hit. Of some 79,000 tested, about 15% had one in any assay. A number with no mark means an inactive call. No stated cut-off is given here; in the data, active means growth inhibition above about 70%; inactive means the rest.

assay: NCI Yeast Anticancer Drug Screen. Data for the cln2 rad14 strain (AID 165);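 further: 0% = growth equal to vehicle treated cultures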; details: S. cerevisiae cln2 rad14 strain, at 50.0 µM, active compounds read high
Outline: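 Each compound was tested on cln2 rad14 yeast. Inhibition of growth was calculated against vehicle-exposed controls.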

Structure (SMILES)	growth inhibition [%]
CCCN(Cc1ccccc1)CC(O)c1ccc(Cl)cc1 (stereo not given)	2.95
COC[C@@H](N=Cc1ccc(OC)cc1)C(C)C	-28.8
Cc1c(C(=O)CC2OC(=O)C(Cl)=C2Cl)c2ccccc2n1C(=O)Nc1ccc(Cl)cc1 (stereo not given)	-32.4
CN(C)CCNc1ncnc2nc(-c3ccc4ccccc4c3)[nH]c12	11.6
CC(C)N(CC(=O)O)CC(=O)O	-5
C=CCOC(=O)CC	-6.05
CCC(C)(O)CCC(C)(O)CC (stereo not given)	-14.7
COc1ccc(C(=O)N=Nc2ccccc2)cc1	-49.9
COC(=O)C(C(=O)C(=O)Nc1c(Cl)cc([N+](=O)[O-])cc1Cl)c1nc2cc(C)c(C)cc2[nH]c1=O (stereo not given)	14.3
O=C1C(=O)c2ccccc2C(O)=C1CC=C(Cl)Cl	-33.1
COc1cc(Cl)ccc1C	-14.3
NNC(=O)Nc1ccccc1	-13.6
N#CC(c1ccccc1)C1CCCCC1 (stereo not given)	-4.3
COc1cccc(C2c3cc4c(cc3OC(C)(OC)C2C)OCO4)c1 (stereo not given)	-83.6
CCOC(=O)N(CCCl)C(=O)C(C)C	24.8
ClC(Cl)(Cl)C1CCC2CCCC21 (stereo not given)	6.1
Fc1ccc(NC(=S)Nc2ccc(F)cc2)cc1	-6.65
O=C1/C(=C/c2ccc3c(c2)OCO3)CC/C1=C\c1ccc2c(c1)OCO2	-55.6
Cc1ccc(S(=O)(=O)N/N=C(\C(=N/OCc2ccccc2)c2ccccc2)c2ccccc2)cc1	14.8
CCCc1nc(N)nc(C(=O)Nc2cccc(C(F)(F)F)c2)c1CC	4.05

Structure (SMILES)	growth inhibition [%]
CCN(CC)CCOC(=O)c1noc2cc([N+](=O)[O-])ccc12	-23.7
C#CCOC(=O)C(N)CS (stereo not given)	9.8
COC(=O)c1cc(=O)[nH]c(=O)[nH]1	9.45
CC1(C)CC(=O)C(/C=N/C(N)=S)=C(O)C1	6.2
COc1ccc(/C=C/C(=O)O)cc1OC	-1
CCC(C(=O)NC1c2ccccc2Oc2ccccc21)c1ccccc1 (stereo not given)	-12.4
O=C(O)C(=Cc1cccc2ccc3ccccc3c12)C(=O)O	-4.45
CCC(=O)NN(C(C)=O)c1ccccc1	-16.2
COC(=O)C1CSCN1 (stereo not given)	-61.4
COc1cc(CNC(=O)NCCCl)cc(OC)c1OC	-3.45
NC(=O)c1ccccc1NC(=O)C(=O)Cc1nc2ccccc2[nH]c1=O	12.7
CCCOC(=O)/C=C(\Cl)C(=O)OCCC	-23.2
CC1(C)C2CC=C(CCO)C1C2 (stereo not given)	-20.6
CC(=O)N1Cc2ncnc(N)c2C1	-10.6
CC(C)(C)NC(=O)Nc1nccs1	-86.5
CCCCCc1cc[n+](CC(=O)c2ccccc2)cc1	-62.7
Cn1c(N)c(N=O)c(=O)n(C)c1=O	-12.8
O=S(=O)(O)c1cc(N=Nc2cc(S(=O)(=O)O)c3ccccc3c2O)ccc1/C=C/c1ccc(N=Nc2cc(S(=O)(=O)O)c3ccccc3c2O)cc1S(=O)(=O)O	13.7
Cc1ccc2c(ccc3ccccc32)n1	-4.4
Cc1cc(Cl)nc(Nc2ccccc2)n1	-1.8
